This passage reports growth results from PubChem BioAssay (NCI).

Common to all, as to test: NCI-60 one-dose screen, 48 h (100 = growth as untreated, 0 = no growth, -100 = all killed)
For assay [1], the system named is SR leukemia. The following applies: 10 µM unless noted.
In assay [2] the test system is RPMI-8226 leukemia. The following applies: 10 µM unless noted.
Assay [3] deals with OVCAR-8 ovarian. To be noted: 10 µM unless noted.
The test system of assay [4] is OVCAR-5 ovarian. The following applies: 10 µM unless noted.
The subject of assay [5] is OVCAR-4 ovarian. The following applies: 10 µM unless noted.
Assay [6] relates to SK-OV-3 ovarian. The following applies: 10 µM unless noted.
The test system of assay [7] is IGROV1 ovarian. To be noted: 10 µM unless noted.
Assay [8] has as its system OVCAR-3 ovarian. The following applies: 10 µM unless noted.
The test system of assay [9] is HS 578T breast. To be noted: 10 µM.
For assay [10], the system named is NCI/ADR-RES ovarian. To be noted: 10 µM unless noted.

About 83,000 compounds went through this panel and 20% of them were active in at least one assay; those are over-represented in the sample as a whole.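 Activity criterion: percent growth below 10, measured after cells in 96-well plates were exposed to a single compound concentration for 48 hours.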 Values without a mark were called inactive. Calls of active or inactive are those of the source.

On to `Cc1nn(-c2nc3ccccc3[nH]2)c2c1C(c1ccc(O)cc1)CC(=O)N2` (stereo not given), for which the growth in [1] is 53.7%; in assay [2], 101%; in assay [3] it was 55.3%; in assay [4], 109%; in assay [5], 112%; in assay [6], 84.3%. Also, the growth in assay [7] is 75.9%; in [8] it was 93.2%; in assay [9], 28.1%; in assay [10], 88.5%.

In the case of `Cc1cc2c(-c3nc4ccccn4c3Nc3cccc4ccccc34)c(O)c(O)cc2c(O)c1-c1c(C)cc2c(-c3nc4ccccn4c3Nc3cccc4ccccc34)c(O)c(O)cc2c1O`, the growth in [1] was 27.5%; in [2], 14.5%; in assay [3], 39.8%; in assay [4] it was 66.8%; in [5], 56%; in assay [6], 24.2%. For the same compound, the growth in [7] was 47.8%; in [8] it was 68.3%; in [9], 39.7%; in assay [10] it was 81.6%.

Take `N#CC(C#N)=NO`: the growth in assay [1] is 97.1%; in assay [2] it was 101%; in [3], 103%; in assay [4], 104%; in assay [5] it was 113%; in assay [6] it was 89.1%. For the same compound, the growth is 101% in assay [7], 111% in [8], 99.6% in assay [9] and 100% in assay [10].

For `CN1CCN(CCCOc2cccc3nc(Nc4ccc(Cl)c(C(F)(F)F)c4)ccc23)CC1`, the growth in assay [1] was -33.3% (active); in assay [2], 10.6%; in assay [3], 13.9%; in [4], 17.9%; in assay [5], 42.1%; in [6], 52.5%. Besides, the growth is 55.4% in assay [7], -4.07% (active) in [8], 32.6% in assay [9] and -0.603% (active) in assay [10].

Turning to `CC(C)c1ccc(/C=N/Nc2nc3ccccc3s2)cc1`, the growth is 89.9% in assay [1]; 88.4% in assay [2]; 87.5% in [3]; 102% in assay [4]; 81.4% in assay [5]; 89.4% in assay [6]. Also, the growth is 70% in assay [7], 88.7% in [8], 92.8% in assay [9] and 92.6% in assay [10].

On to `COc1ccc(C2CC(=O)c3c(O)c(OC)c(OC)c(OC)c3O2)c(O)c1` (stereo not given), for which the growth in [1] is 23%; in assay [2] it was 32.7%; in assay [3], 36.5%; in assay [4] it was 54.2%; in assay [5], 48.9%; in [6] it was 42.9%. For the same compound, the growth was 46.3% in [7], 0.132% (active) in assay [8], 36.5% in [9] and 4.44% (active) in assay [10].

As for `CCN(CC)c1cc2oc3cc(N)cc(=N)c-3nc2cc1C`, the growth in assay [1] was 30.4%; in [2], 43.4%; in [3], 2.1% (active); in assay [4], 32.3%; in [5], -6.55% (active); in assay [6], 103%. Also, the growth is 50.9% in assay [7], 24.7% in assay [8], 37.4% in [9] and 1.37% (active) in [10].

Consider `COC(=O)CCCNc1c(-c2c(O)c(O)cc3c(O)c(-c4c(C)cc5c(-c6nc7ccccn7c6NCCCC(=O)OC)c(O)c(O)cc5c4O)c(C)cc23)nc2ccccn12`, for which the growth is 24.3% in assay [1]; 22.5% in assay [2]; 51.4% in assay [3]; 119% in assay [4]; 98.6% in [5]; 50.5% in assay [6]. The growth in assay [7] was 34.8%; in [8], 64.6%; in [9], 34.5%; in assay [10] it was 100%.

As to `Cc1[nH]n(C(N)=S)c(=O)c1N=Nc1ccc(S(=O)(=O)Nc2ccncn2)cc1`, the growth was 111% in assay [1]; 47.2% in assay [2]; 106% in [3]; 111% in [4]; 95.1% in assay [5]; 100% in [6]. The growth in assay [7] is 67.3%; in assay [8], 99%; in [9] it was 86.2%; in [10], 104%.

For `CN1CCN(CC(=O)Nc2ccc(-c3nc4ccccc4s3)cc2)CC1`, the growth is 6.26% (active) in [1]; 88.1% in assay [2]; 91.3% in assay [3]; 72.9% in [4]; 87.3% in [5]; 94.2% in [6]. The growth was 80.6% in [7], 99.2% in [8], 93.7% in [9] and 85.6% in assay [10].

With `COc1ccc(-n2c(=O)c3ccccc3n(Cc3ccc(C(=O)NO)cc3)c2=O)cc1`, the growth was 7.16% (active) in assay [1]; 12% in assay [2]; -0.914% (active) in assay [3]; 58.4% in assay [4]; 17.1% in assay [5]; 28.3% in [6]. Also, the growth in assay [7] is 14.4%; in [8] it was 8.92% (active); in assay [9], 56.9%; in [10], 70.2%.

`COc1cc2cc(NCc3ccc(Cl)cc3)nc(C)c2cc1OC`: the growth is 18.7% in assay [1]; 14.3% in assay [2]; 40.9% in assay [3]; 41.2% in assay [4]; 82.3% in [5]; 68% in assay [6]. The growth in assay [7] is 43%; in assay [8], 49.4%; in [9], 70.5%; in [10], 33.6%.

For the compound `COc1cc(NCCCN)c2ncccc2c1`, the growth in assay [1] is 68.5%; in assay [2], 38.5%; in assay [3], 82.1%; in assay [4] it was 93.2%; in assay [5], 84.1%; in [6], 89.1%. The growth is 95.7% in assay [7], 93.3% in assay [8], 92.2% in assay [9] and 85.7% in [10].

On to `O=C1CCC(=O)CC1`, for which the growth in assay [1] was 97.4%; in assay [2] it was 110%; in [3] it was 101%; in [4], 92.3%; in [5], 113%; in assay [6], 112%. The growth was 96.3% in assay [7], 117% in [8], 103% in assay [9] and 104% in assay [10].

For the compound `N#Cc1c(-c2ccc(C(F)(F)F)cc2)cc(NCC2CCS(=O)(=O)CC2)n2c1nc1ccccc12`, the growth in assay [1] was 79.9%; in assay [2], 80.9%; in assay [3] it was 93.3%; in assay [4], 103%; in [5], 85.4%; in assay [6], 83.3%. Also, the growth in assay [7] is 85.6%; in assay [8], 97.9%; in [9] it was 81.3%; in assay [10], 103%.

`N#Cc1c(-c2ccc(C(F)(F)F)cc2)c(F)c(NCCC2CCC(O)C2)n2c1nc1ccccc12` (stereo not given): the growth in [1] was 9.1% (active); in assay [2], 49.5%; in [3] it was 45.4%; in [4], 88.7%; in assay [5], 69.9%; in assay [6] it was 43.2%. Besides, the growth in [7] is 50.2%; in assay [8], 79.9%; in assay [9] it was 86.8%; in assay [10] it was 37.9%.

For the compound `CCOC(=O)C1=C(C)N=C2Sc3cc(OC(F)(F)F)ccc3N2[C@H]1c1ccccn1`, the growth in assay [1] is 26.2%; in assay [2], 33.6%; in assay [3], 38%; in [4], 65%; in assay [5], 28.3%; in [6] it was 39.9%. For the same compound, the growth in [7] is 39.8%; in [8], 51.5%; in assay [9], 63.5%; in assay [10], 38.2%.

`CCc1cc2c(c3ccc(C(=O)CBr)cc13)CCCC2`: the growth in [1] is 91.7%; in assay [2] it was 113%; in assay [3] it was 105%; in assay [4], 91.1%; in assay [5] it was 110%; in assay [6], 103%. The growth in assay [7] was 99.1%; in assay [8] it was 102%; in [9] it was 98.8%; in assay [10], 93.5%.

Take `COc1cc(-c2nc(C(=O)NCC(=O)O)nn2-c2ccc(Cl)cc2)cc(OC)c1OC`: the growth in [1] is 106%; in assay [2], 99%; in assay [3] it was 102%; in [4], 105%; in assay [5], 105%; in assay [6], 98.7%. The growth in assay [7] is 105%; in assay [8], 107%; in assay [9], 106%; in [10], 105%.

As to `CCCCCCCCCNCCCCCCCCC`, the growth in assay [1] is -22.9% (active); in assay [2], -22.4% (active); in assay [3], 73.5%; in assay [4], 63.5%; in [5], 29.2%; in [6] it was 92.6%. Further, the growth in assay [7] is 50.8%; in assay [8], 86%; in [9], 83.7%; in [10], 68.3%.

On to `CCCc1cc2cc(-n3nc(C)c4c3CC(C)(C)CC4=O)cc(NC3CCC(O)CC3)c2c(=O)[nH]1` (stereo not given), for which the growth was 23.8% in [1]; 15.2% in [2]; 33% in assay [3]; 50.5% in assay [4]; 64.7% in assay [5]; 6.8% (active) in assay [6]. The growth in assay [7] is 36.9%; in assay [8], 23.2%; in [9], 47.4%; in assay [10], 45.5%.

For the compound `COc1ccc(-c2cnc(-c3ccc(Cl)cc3)[nH]2)cc1OC`, the growth in assay [1] is 42.7%; in [2], 33.1%; in [3], 98.9%; in assay [4] it was 98.2%; in assay [5] it was 89.9%; in assay [6], 94.6%. Also, the growth in assay [7] is 52.5%; in assay [8], 103%; in [9] it was 93.5%; in assay [10], 106%.

For `NC1=Nc2ccccc2N(O)N1`, the growth in assay [1] is 105%; in assay [2], 107%; in assay [3] it was 104%; in assay [4], 92.4%; in assay [5] it was 99.8%; in [6], 90.9%. Further, the growth in [7] was 105%; in [8] it was 111%; in assay [9], 97.3%; in [10], 103%.

For `CCN1/C(=C/C=C/c2n(-c3ccccc3)c3ccc(-c4nc5ccccc5s4)cc3[n+]2CC)N(c2ccccc2)c2ccc(-c3nc4ccccc4s3)cc21`, the growth in assay [1] is 15.5%; in assay [2], 8.29% (active); in assay [3], 10.6%; in assay [4], 31.4%; in [5] it was 24.7%; in assay [6], -4.86% (active). Moreover, the growth in assay [7] is 14%; in assay [8], -0.0306% (active); in assay [9], 28.2%; in assay [10] it was 52.3%.

On to `Clc1ccc2c(NCCCNCc3ccc4c(c3)OCO4)ccnc2c1`, for which the growth in assay [1] was -22.9% (active); in [2], 22%; in assay [3] it was 30.7%; in assay [4] it was 85.8%; in [5], 59.1%; in assay [6], 71.2%. Moreover, the growth is 57.3% in assay [7], 63.7% in assay [8], 78.9% in assay [9] and 74.3% in [10].

As for `NN1C(=O)CSC1=S`, the growth is 98.5% in assay [1]; 102% in assay [2]; 111% in assay [3]; 96.8% in assay [4]; 105% in assay [5]; 98.6% in assay [6]. Further, the growth in [7] is 110%; in assay [8], 110%; in assay [9], 101%; in assay [10], 114%.

As for `CC(=O)C1CC(C)CCC1C(C)C` (stereo not given), the growth was 78.9% in assay [1]; 56.3% in assay [2]; 109% in assay [3]; 105% in assay [4]; 61.4% in [5]; 108% in assay [6]. In addition, the growth was 99.2% in assay [7], 94.7% in assay [8], 106% in assay [9] and 86.4% in assay [10].
